# Most compounds without a hit are left out; they make up all but 10% or so of the library.
# Mm-Cpn inhibitor: inhibitors of Methanococcus maripaludis chaperonin TRiC (MmCpn). purified Mm-Cpn ATPase, ADP Transcreener TR-FRET. Potency, µM (top dose mostly 76.9 µM), for the others: at the top dose activity, negative = inhibition, most hits filed as inhibitors. 330,000 tested, 0.031% active; further: potency means the concentration at half of the fitted maximal effect; nearly all actives have a fitted effect of over 80% in size
#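 TR-FRET (320 nm excitation; 590 and 665 nm emission) reports ADP made from 10 uM ATP by 25 nM enzyme; compounds were preincubated 10 min, reaction run 30 min, both at 37°C.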
# G9a inh: G9a (human) methyltransferase inhibition. Q96KQ7. AID 504332. Potency, µM (top dose mostly 102 µM), without a hit: top-dose activity, negative = inhibition, hits mostly inhibitors. 350,000 tested, 8.8% active. G9a H3K9 monomethylation, AlphaScreen, 2 h; further: potency means the concentration at half of the fitted maximal effect; nearly all actives have a fitted effect of over 75% in size
# Target sequence (Q96KQ7 913-1193 limits assumed): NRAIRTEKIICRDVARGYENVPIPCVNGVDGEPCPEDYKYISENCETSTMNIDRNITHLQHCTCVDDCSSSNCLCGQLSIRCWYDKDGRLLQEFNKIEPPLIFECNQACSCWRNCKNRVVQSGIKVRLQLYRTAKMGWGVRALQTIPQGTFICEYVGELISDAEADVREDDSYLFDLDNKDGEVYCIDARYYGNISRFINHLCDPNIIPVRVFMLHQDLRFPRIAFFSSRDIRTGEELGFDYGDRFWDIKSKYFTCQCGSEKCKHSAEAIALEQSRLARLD
#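 Readings reflect AlphaScreen signal from monomethyl-H3K9 antibody detection. HMT at 20 nM; substrate b-H3K9 500 nM; cofactor SAM 20 uM; 2 h RT reaction; compounds tested as titrations in qHTS with 15 min preincubation.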
# VDR inhibitor: inhibitors of human vitamin D receptor; P11473; VDR-SRC2-3 peptide fluorescence polarization, 2 h; Potency, µM, for inactives: max response, negative = inhibition, actives largely listed as inhibitors; 400,000 tested, 0.93% active; further: potency means the concentration at half of the fitted maximal effect
# Target sequence (P11473 whole entry, looked up): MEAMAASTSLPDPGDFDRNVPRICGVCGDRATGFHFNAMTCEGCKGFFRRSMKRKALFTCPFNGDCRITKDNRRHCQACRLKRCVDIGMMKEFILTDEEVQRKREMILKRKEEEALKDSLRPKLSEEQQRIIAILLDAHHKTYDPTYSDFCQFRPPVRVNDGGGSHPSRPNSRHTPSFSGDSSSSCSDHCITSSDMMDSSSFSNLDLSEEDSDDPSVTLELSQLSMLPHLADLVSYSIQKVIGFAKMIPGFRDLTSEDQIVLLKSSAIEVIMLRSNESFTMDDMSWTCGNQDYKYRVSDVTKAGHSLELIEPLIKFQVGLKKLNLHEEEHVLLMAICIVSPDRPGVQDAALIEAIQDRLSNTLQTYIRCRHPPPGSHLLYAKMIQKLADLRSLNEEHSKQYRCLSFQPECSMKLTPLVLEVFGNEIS
#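 After 23 nl compound addition and a short centrifugation, plates sat for 2 hours at ambient temperature; polarization of fluorescence then indicated loss of VDR binding to peptide SRC2-3.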
# Sfp inh: blocks B. subtilis Sfp PPTase activity. Q9F4F7. Biochemical Sfp PPTase activity, qHTS. Potency, µM, for inactives: largest response in the series, negative = inhibition, actives largely listed as inhibitors. 310,000 tested, 3.5% active;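 further: the enzyme is Sfp with the accession as filed and its product quenches rhodamine fluorescence; potency means the concentration at half of the fitted maximal effect; 0% = enzyme reaction without inhibitor and -100% = no enzyme wells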
#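 Step 1, compound plus 15 nM Sfp-PPTase, 15 min, room temperature. Step 2, add rhodamine-CoA (5 uM) and BHQ-2-YbbR (12.5 uM). Step 3, read 525/598 nm fluorescence at 0 and 30 min.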
# CCT chaperon mod: cytosolic chaperonin activity modulation | purified chaperonin ATPase assay, HTRF ADP detection, 30 min | activity change, % (no concentration beside the values), hits read low | 360,000 tested, 0.3% active; in the data active means activity change below about -30%
#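 We incubate TRiC, 40 or 20 nM final, with library compounds at 76 uM and 10 uM ATP for 30 min at 37 °C. ADP formed is detected with Transcreener HTRF reagents after 30 min at room temperature.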
# PLK1 PBD inh: inhibitors of human PLK1 polo-box domain binding; Potency, µM, inactives show max response, negative = inhibition, usual class: inhibitors; AID 720504; Plk1 PBD binding of FITC phosphopeptide, fluorescence polarization; 360,000 tested, 2.8% active; further: potency means the concentration at half of the fitted maximal effect; series mostly up to about 57 µM; nearly all actives have a fitted effect of over 65% in size
# * = called active by the depositor; ? = inconclusive; · = no result given; ! = repeats disagree; [ ] = dose if it differs, or a comment. Unless noted, the call rests on the fitted dose curve; in most records, active means well fitted curve in the direction sought with a large enough effect; inconclusive means small, poorly fitted or top-dose-only effect, or another doubt; inactive means no such curve, though single readings can be large; an effect the other way counts as inactive or inconclusive. Unless noted, on the % scale 0 is the no-effect control and ±100 the full control effect.
SMILES,Mm-Cpn inhibitor,G9a inh,VDR inhibitor,Sfp inh,CCT chaperon mod,PLK1 PBD inh
O=C(CSc1ccc(Br)c2cccc(Cl)c12)Nc1ccc(S(=O)(=O)Nc2nccs2)cc1,?,32µM*,36%,24%,-37*,?
Cn1c(NCCCO)nc2c1c(=O)n(Cc1ccccc1F)c(=O)n2C,0%,39%[12.7 µM],-8%,14%,-3,-3%
CC(C)CN(C(=O)CN(C)C(=O)Cc1ccc(Cl)cc1)c1c(N)n(CC(C)C)c(=O)[nH]c1=O,3%,-40%,1%,·,3,-5%
COc1ccc(CC(=O)N(C)CC(=O)Nc2ccccc2SC)cc1,0%,-4%[59 µM],?,12%,-46*,24µM*
CSc1nc2ccccc2n1CC(=O)Nc1ccccc1,0%,33%,1%,-8%,-2,1%
O=C1NC(c2ccccc2O)Nc2ccccc21 (stereo not given),-2%,·,1%,6%,1,-4%
NNC(=O)c1[nH]c2ccc(Br)cc2c1-c1ccccc1,-6%,·,?,-11%,0,-5%
CCCNC(=O)OC[C@@H]1O[C@H](CCO/N=C\[C@@H](OC)[C@H](C)/C=C\CC(=O)OC)C=C[C@@H]1Oc1ccc(OC)cc1,·,·,·,13%,·,·
COc1ccc(NC(=O)c2cccc(NC(=O)c3ccccc3)c2)cc1,-2%,1%[59 µM],27%,7%,0,-10%
CCOC(=O)CC(S(=O)(=O)c1ccccc1)S(=O)(=O)c1ccccc1,·,·,·,·,-2,27µM*
COc1cccc(CC(=O)Nc2sc3c(c2C(N)=O)CCCC3)c1,-22%,40µM*,-16%,3%,3,-9%
Fc1ccc(-c2noc3ncnc(NCC4CCN(Cc5ccc(Cl)cc5)CC4)c23)cc1,·,-25%[59 µM],-7%,·,·,·
CC1=C(C(=O)c2ccccc2)C(c2ccc(O)cc2)NC(=S)N1 (stereo not given),-1%,?,-10%,-9%,0,-3%
CCCCN=C1NN=C(c2ccc3c(c2)OCCO3)CS1,-2%,45µM*,-1%,40µM*,-3,-8%
N#Cc1nc(Cc2ccccc2)oc1N1CCCC1,1%,·,-8%,-9%,1,0%
Cc1c(/C=C(\C#N)C(=O)Nc2cccc(Cl)c2)c2ccccc2n1Cc1ccccc1Cl,·,-39%[59 µM],13%,·,·,·
COc1ccc2c(c1)c(CC(=O)Nc1cccc(F)c1C)c(C)n2C(=O)c1ccc(Cl)cc1,·,23%[59 µM],-8%,·,·,·
Cc1nc(Nc2ccc(Cl)cc2)c2nnn(Cc3ccccc3)c2n1,-1%,-4%,-2%,21%,1,27µM*
Nc1c(C(=O)Nc2ccccc2)nnn1Cc1ccc(F)cc1Cl,·,45%[59 µM],-2%,·,·,·
O=C(CCNc1cccc(F)c1)c1cccc([N+](=O)[O-])c1,-2%,7.1µM*,89µM*,20%,2,?
CCN1C(=O)/C(=C2/C=CC=CN2C)OC1=S,0%,45µM*,-11%,-17%,0,-19%
Cc1cccc2sc(N(CCCN(C)C)C(=O)c3nc4ccccc4s3)nc12,1%,10µM*,-7%,79µM*,1,-4%
O=C(NCC(c1ccc(Cl)cc1)N1CCCCC1)c1ccccc1F (stereo not given),·,?,0%,·,·,·
Cc1cc(Cl)c2oc(C(=O)N3CCOCC3)c(C)c2c1,·,·,·,·,-35*,4%
Cn1cnc([N+](=O)[O-])c1SCCO,-1%,22µM*,2%,-25%,-2,-24%
SMILES,Mm-Cpn inhibitor,G9a inh,VDR inhibitor,Sfp inh,CCT chaperon mod,PLK1 PBD inh
CC(=O)Oc1ccc(C(=O)[C@H]2[C@H]3C(=O)N(c4ccc(C)cc4)C(=O)[C@H]3[C@@H]3C=CC=NN32)cc1,-2%,3.5µM*,-17%,-22%,1,-22%
CCOC(=O)c1c(NC(=O)C2C3CCC(O3)C2C(=O)O)sc(C)c1-c1ccc(F)cc1 (stereo not given),-10%,·,-5%,4%,-2,-8%
CCN(CC)CCNC(=O)c1ccc(NC(=O)c2cn(-c3ccccc3)nc2-c2cccs2)cc1,-2%,?,25%,?,-3,-7%
COc1cc2c(cc1OC)/C(=C/C(=O)c1ccc(F)cc1)NCC2,0%,79µM*,4%,-15%,-4,7%
CC1CC(C)(C)NC(=S)N1CCC(=O)NCCc1ccc(Cl)cc1 (stereo not given),-5%,50µM*,-2%,-4%,-2,-11%
COc1ccc(NS(=O)(=O)c2ccc3oc4ccccc4c3c2)cn1,1%,-33%[12.7 µM],1%,56µM*,-3,-6%
Nc1c(C(=O)N/N=C/c2ccccc2Cl)oc2nc(-c3ccccc3)cc(-c3ccco3)c12,-2%,20µM*,18%,-14%,-1,-11%
CCOc1cccc2sc(N(Cc3cccnc3)C(=O)c3ccc(C#N)cc3)nc12,·,5%[59 µM],10%,·,·,·
O=C(Cc1ccccc1Cl)Nc1ccc(S(=O)(=O)Nc2nccs2)cc1,-1%,-1%,0%,8%,-2,-6%
CC1CCN(c2cc(N3CCOCC3)c([N+](=O)[O-])cc2F)CC1,2%,14µM*,5%,-6%,0,-10%
CCCCN(C)C(=O)c1ccc2c(c1)N(Cc1cccc(Cl)c1)C(=O)c1ccccc1S2=O (stereo not given),·,-7%[59 µM],1%,·,·,·
COc1ccc(NS(=O)(=O)c2cc(N)ccc2N2CCCCC2)cc1,1%,-15%[12.7 µM],-2%,·,-3,-7%
O=C(NCCCN1CCOCC1)c1c(O)c2ccccc2[nH]c1=O,-2%,50µM*,3%,1%,-1,-23%
CCNC(=O)Oc1ccc[nH]c1=O,-7%,18%[2.33 µM],-36%,25µM*,0,?
CCOc1ccc(CNC(=O)C2=Cc3cc(Br)ccc3OC2)cc1OC,·,4%[59 µM],-4%,·,·,·

# Source: PubChem BioAssay
